# From PubChem BioAssay
# D1 ag = human D1 receptor agonism; P21728; HEK293 T-REx D1 cells, calcium flux, agonist mode; activation, % at 2 µM; 1% of 360,000 active
# Target sequence (P21728 whole entry, looked up): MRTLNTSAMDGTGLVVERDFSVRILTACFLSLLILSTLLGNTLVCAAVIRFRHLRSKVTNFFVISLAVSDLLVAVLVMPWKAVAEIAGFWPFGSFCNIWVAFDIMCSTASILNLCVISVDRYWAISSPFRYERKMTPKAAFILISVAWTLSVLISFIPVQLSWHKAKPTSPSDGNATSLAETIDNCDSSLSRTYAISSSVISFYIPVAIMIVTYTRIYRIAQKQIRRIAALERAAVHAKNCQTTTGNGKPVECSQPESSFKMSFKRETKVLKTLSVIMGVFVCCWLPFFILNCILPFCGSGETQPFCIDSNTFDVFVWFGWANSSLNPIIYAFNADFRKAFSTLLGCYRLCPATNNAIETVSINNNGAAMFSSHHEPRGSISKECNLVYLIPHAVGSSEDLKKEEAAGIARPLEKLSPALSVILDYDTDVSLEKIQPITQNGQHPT
#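 Agonism was scored from calcium flux recorded over 180 s (1 read/s) after pintool compound addition, following a 10-cycle baseline. Cells were inducible force-coupled HEK293 TREx D1, plated overnight at 30 C and loaded with no-wash calcium dye.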
# TRHR agonist = agonists of human TRH receptor; P34981; TRHR cells, calcium flux fluo-8, FDSS agonist mode; activation, % at 2 µM; 0.18% of 360,000 active; AID 493084
#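 TRHR-expressing cells loaded with fluo-8 calcium dye; 23 nL library compound pin-transferred, kinetic FDSS fluorescence (Ex 480/Em 530) recorded about 180 s for agonist-induced calcium release, before a 10 nM TRH EC20 addition for potentiator mode.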
# D1 antagonist = human D1 dopamine receptor antagonism | P21728 | HEK293 TREx D1 cells, calcium flux, dopamine EC80; stronger effect = lower value | activity change, negative = inhibition, % at 10 µM | 3.2% of 360,000 active | AID 504652; in the data active = activity change below about -30%
#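 Using tetracycline-induced force-coupled D1 Hek293 cells and a calcium dye, signals were followed for 180 s after compound, then for 180 s after EC80 dopamine, to detect inhibitors.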
# D1 potentiator = enhances dopamine response at the human D1 receptor; P21728; HEK293 TREx D1 cells, calcium flux, dopamine EC20 potentiation; potentiation, % at 10 µM; 0.036% of 360,000 active; in the data active = potentiation above about 30%
# TRHR PAM = TRH receptor (human) allosteric enhancement | P34981 | TRHR cells, fluo-8 calcium fluorescence, EC20 TRH enhancement | enhancement, % at 2 µM | 0.66% of 360,000 active | AID 493056; in the data active = enhancement above about 30%
#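 Enhancer read-out: after compound pinning and an initial kinetic agonist-mode read, an EC20 of TRH (10 nM final) was injected and fluo-8 calcium signal (Ex 480/Em 530) followed at 1 s/cycle for 100 cycles in TRHR-expressing cells.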
# A number is an active result; 0 = inactive; - = no result shown. Hits are enriched below; roughly 4.6% of the tested compounds scored in any of these assays. Rule as the data show it, unless noted: active = activation above about 30%; inactive = the rest.
SMILES,D1 ag,TRHR agonist,D1 antagonist,D1 potentiator,TRHR PAM
C/C(=N\Nc1ccc(C(=O)O)cc1)c1ccc(Cl)s1,50.1,0,0,0,0
O=C(NC(=S)Nc1ccc(Cl)cc1)c1ccccc1,0,0,-53,0,0
O=C(Nc1nnc(S(=O)(=O)N2CCCc3ccccc32)s1)c1cccc(Cl)c1,0,0,0,0,0
CC(Oc1ccc(C#N)cc1)C(=O)c1ccc(F)c(F)c1 (stereo unspecified),0,0,-35,0,0
O=C(CCCN1C(=O)CCC1=O)Nc1ccc(Br)cc1F,0,0,-32,0,0
c1cc(C2CCN(Cc3nc(-c4ccc5c(c4)OCO5)no3)CC2)ccn1,0,0,0,0,34.5
O=C(Nc1ccc(Cl)cc1C(F)(F)F)c1cc(S(=O)(=O)N2CCOCC2)ccc1F,0,0,0,0,0
COc1ccc(OC)c(NCc2cccn2-c2nnc(N3CCC(C)CC3)s2)c1,0,0,0,0,0
CC(C)(C)OC(=O)NCC(=O)NNC(=O)c1cc2ccccc2[nH]1,0,0,-58.6,0,0
CCc1ccc(NCc2cc3ccc(OC)cc3n(CC(=O)Nc3ccc(C(C)C)cc3)c2=O)cc1,0,0,0,0,0
Cc1cc(F)ccc1S(=O)(=O)Nc1ccc2oc3c(c2c1)CC(C)CC3 (stereo unspecified),37,0,0,0,0
O=C(Cc1ccc(Cl)cc1)Nc1cccc(S(=O)(=O)Nc2ccccc2F)c1,0,0,0,0,0
COc1ccc(CN2CCn3ncc(C(=O)Nc4cccc(C)c4)c3C2=O)cc1,0,0,0,0,0
Cc1cccc(C(=O)Nc2nc(-c3nnn(-c4cc(C)ccc4C)c3C)ns2)c1,0,0,0,0,0
Cc1c2ccccc2nc2c(F)c(NC(C)C)c(F)c(F)c12,64,40,0,0,0
CSCC[C@@H](C(=O)NCCCCCCCCCCC(=O)N1CCNCC1)n1cc(CCO)nn1,0,0,-35.6,0,0
O=C(NCCc1ccc(F)cc1)c1ccc(Cl)c(S(=O)(=O)N2CCOCC2)c1,0,0,-32.6,0,0
O=C(NCCN1CCOCC1)c1ccc(-c2ccccc2)cc1,0,0,-36.3,0,0
CCC1CCCCN1C(=O)CSc1nc(-c2ccc(OC)cc2)cc(C(F)(F)F)n1 (stereo unspecified),0,0,-31.1,0,0
O=[N+]([O-])c1cccc(S(=O)(=O)Nc2nc3ccccc3nc2Nc2cccc(S(=O)(=O)N3CCCCC3)c2)c1,0,0,-31.6,0,0
N#Cc1nc(-c2ccccc2F)oc1NC1CCCCC1,0,0,-34,-,0
CCOc1ccc(OCC)c(Nc2nc3ccc(C(=O)c4ccccc4)cc3n3cnnc23)c1,0,0,0,0,0
Cc1ccc(-n2c(=O)c3c4c(sc3n(CC(=O)Nc3cccc(Cl)c3)c2=O)CCCCC4)cc1C,0,0,0,0,0
O=C(COC(=O)COc1ccccc1)Nc1ncc([N+](=O)[O-])s1,0,0,0,0,0
CCOc1ccc(CCNC(=O)CCCc2nnc3n(C)c(=O)c4sccc4n23)cc1OCC,0,0,0,0,0
SMILES,D1 ag,TRHR agonist,D1 antagonist,D1 potentiator,TRHR PAM
O=C(NC(=S)NNC(=O)c1ccco1)c1ccc(Br)cc1,47,0,0,0,0
Cc1cccc(NC(=O)COc2cccc3c2CCN(C)C3=O)c1,0,0,0,0,0
Cc1cc(C)cc(NC(=O)c2ncn(-c3ccccc3)n2)c1,0,0,0,0,0
N#CCC(=O)Nc1ccc(C(=O)NCC2(N3CCOCC3)CCCCC2)cc1,0,0,0,-,0
COc1ccc(C)cc1NC(=O)CSc1nc(=O)n(Cc2ccccn2)c2c1CCC2,0,0,-,0,0
CC1(c2cccc(Br)c2)NC(=O)N(CC(=O)NC2CCCCC2)C1=O (stereo unspecified),0,0,-34,0,0
COc1ccc(C2=NS(=O)(=O)N(C)C(C(=O)Nc3ccc(OC)c(OC)c3)=C2)cc1,0,0,-34,0,0
COc1ccc(/C(C)=N/N=C2/NC(=O)CC(C(=O)O)S2)cc1F (stereo unspecified),0,0,-31.4,0,0
O=C(c1ccc2c(c1)N(Cc1cccc(Cl)c1)C(=O)c1ccccc1S2(=O)=O)N1CCN(c2cccc(C(F)(F)F)c2)CC1,0,0,0,0,0
Cc1ccc(NS(=O)(=O)c2ccc3c(c2)[C@H]2C=CC[C@H]2[C@@H](c2ccc(F)cc2)N3)cc1C,0,0,0,0,0
